# This is a sample that favours compounds with a hit; in the whole collection about 6.1% have one here.
# D1 agonist = Allosteric Agonists of the Human D1 Dopamine Receptor: qHTS; hit rate 1% among 360,000; activation, % at 2 µM; HEK293 T-REx D1 cells, calcium flux, agonist mode; D(1A) dopamine receptor (Homo sapiens), P21728; in the data active = activation above about 30%; note: 0% is about no effect
#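 Agonism was scored from calcium flux recorded over 180 s (1 read/s) after pintool compound addition, following a 10-cycle baseline. Cells were inducible force-coupled HEK293 TREx D1, plated overnight at 30 C and loaded with no-wash calcium dye.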
# D1 antagonist = Antagonist of Human D 1 Dopamine Receptor: qHTS; D(1A) dopamine receptor (Homo sapiens), P21728; HEK293 TREx D1 cells, calcium flux, dopamine EC80; active compounds read low; activity change, negative = inhibition, % at 10 µM; hit rate 3.2% among 360,000; AID 504652, 2011; in the data active = activity change below about -30%; note: % is set by controls: 0 for no effect and ±100 for the full control effect
#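 HEK293 T-REx cells expressing inducible, force-coupled D1 receptor; no-wash Ca dye, 30–90 min RT. Cmpd → 180 s read at 1 Hz → EC80 DA → 180 s read.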
# DRD3 agonist = qHTS of D3 Dopamine Receptor Agonist: qHTS; D3R DiscoveRx beta-arrestin cells, luminescence, 90 min; D(3) dopamine receptor (Homo sapiens), P35462; max activation, %; AID 652048, 2013; hit rate 0.58% among 410,000; in the data active = max activation above about 30%; note: 0% is about no effect
# Target sequence (P35462 whole entry, looked up): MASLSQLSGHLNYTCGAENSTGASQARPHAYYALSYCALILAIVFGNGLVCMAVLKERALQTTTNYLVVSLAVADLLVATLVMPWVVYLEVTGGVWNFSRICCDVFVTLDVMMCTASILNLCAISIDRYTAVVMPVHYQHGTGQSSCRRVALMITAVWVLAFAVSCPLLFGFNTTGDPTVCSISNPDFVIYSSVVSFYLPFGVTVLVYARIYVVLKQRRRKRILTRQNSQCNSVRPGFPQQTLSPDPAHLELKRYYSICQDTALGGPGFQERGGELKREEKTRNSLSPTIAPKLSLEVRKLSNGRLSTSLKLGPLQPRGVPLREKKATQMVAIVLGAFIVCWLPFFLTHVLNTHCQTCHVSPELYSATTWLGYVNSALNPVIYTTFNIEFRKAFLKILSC
#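 Agonist-mode cell screen: cells plated at 1500/well and incubated overnight at 37 °C, then exposed to library compounds for 90 min at 37 °C. Detection reagent was added for 30–60 min at room temperature, and luminescence was read.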
# D1 potentiator = Potentiators of Human D1 Dopamine Receptor: qHTS | AID 504651, 2011 | D(1A) dopamine receptor (Homo sapiens), P21728 | hit rate 0.036% among 360,000 | HEK293 TREx D1 cells, calcium flux, dopamine EC20 potentiation | potentiation, % at 10 µM; in the data active = potentiation above about 30%; note: 0% is about no effect
# DRD3 antagonist = qHTS of D3 Dopamine Receptor Antagonist: qHTS; D3R cells, DiscoveRx beta-arrestin luminescence, antagonist mode; active compounds read low; max response, negative = inhibition, %; hit rate 2.5% among 360,000; in the data active = max response below about -50%; inconclusive = no clear call, values can overlap the other calls; note: % is set by controls: 0 for no effect and ±100 for the full control effect
#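 Cells expressing the human receptor were seeded at 1500 cells/well, incubated overnight at 37 degrees C in 5% CO2, then exposed to library compounds with dopamine controls for 90 minutes at 37 degrees C before luminescent detection.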
# Numbers without * were called inactive; ? = inconclusive; · = no result given; ! = a repeat was not active.
SMILES,D1 agonist,D1 antagonist,DRD3 agonist,D1 potentiator,DRD3 antagonist
Cc1sc2ncn(CC(=O)NCCCOC(C)C)c(=O)c2c1S(=O)(=O)N1CCN(c2ncccn2)CC1,1,-64*,11,-14,23
CCC(=O)c1c[nH]c(C(=O)N2CCN(c3ccccc3)CC2)c1,1,-3,-3,-1,-10
CCc1ccc2occ(CC(=O)N(Cc3ccc(N(C)C)cc3)C3CCS(=O)(=O)C3)c2c1 (stereo unspecified),-2,5,0,6,·
COc1ccc(CCNC(=O)c2ccc(Cn3c(=O)[nH]c4cc(OC)c(OC)cc4c3=O)cc2)cc1OC,1,-35*,-1,0,·
COc1cccc(CNC(=O)c2ccc3c(c2)c(C)c(C)n3Cc2ccccc2)c1,2,-33*,1,-7,·
COc1cc(CC(=O)Nc2ccc(Cl)c(C(F)(F)F)c2)cc(OC)c1OC,12,-35*,0,-3,0
COc1ccc(CCNC(=O)c2cccc(-n3cnc4cccnc43)c2C)cc1OC,0,-1,0,-2,·
C[C@]12CCC(=O)CC1CCC1C2CC[C@@]2(C)C1CC[C@@]21CCO1 (stereo partly specified),3,0,6,-4,-19
O=C(Nc1cccc(Cl)c1)NC1CC2CCC(C1)N2Cc1cccs1 (stereo unspecified),13,-22,0,-12,-98*
Cc1ccc(S(=O)(=O)CC(=O)Nc2sc3c(c2C#N)CCCC3)cc1,0,·,-13,0,·
CC(C)c1ccc(C(C)NC(=O)C2CCCC2)cc1 (stereo unspecified),13,30,31*,-3,-4
CCn1cc(C(=O)NCCCN2CCCC(C)C2)c(=O)c2cc(S(=O)(=O)N(C)C3CCCCC3)ccc21 (stereo unspecified),0,-79*!,-6,7,9
O=C(N/N=C\c1cc2c(cc1Cl)OCO2)c1cccs1,0,10,-4,0,-1
CC(C)COc1ccc(C(=O)Nc2cc(-c3ccccc3)no2)cc1,8,-10,5,1,·
CC(C)(C)c1cc(-c2nc(N)nc(N)n2)c(O)c(C(C)(C)C)c1,2,32,48*,-1,0
CCC(C)n1ncn(-c2ccc(N3CCN(c4ccc(OC[C@H]5CO[C@](Cn6cncn6)(c6ccc(Cl)cc6Cl)O5)cc4)CC3)cc2)c1=O (stereo partly specified),·,·,7,·,·
Cc1ccc(NC(=O)c2cc(-c3ccccc3)nn2-c2ccccc2)cc1,5,0,-19,-2,0
COC(=O)c1ccc(CN(c2ccccn2)S(=O)(=O)c2ccccc2)cc1,5,-36*,0,-9,13
COc1ccc(-c2noc(N3CCC(C(=O)N4CCN(c5ccccc5OC)CC4)CC3)n2)cc1,8,-56*,7,-4,·
COc1ccc2c(c1)CC(C(=O)NCCCN1CCN(c3ccc(F)cc3)CC1)CO2 (stereo unspecified),13,11,-16,-2,·
Oc1ccc(N=Nc2ccccc2C(F)(F)F)c2cccnc12,1,4,-17,-8,-124*
COc1ccc(/C=N/NC(=O)C(C)n2nnc3ccccc32)cc1OC (stereo unspecified),0,-74*,0,-7,-1
CCCCCC(=O)NNC(=O)c1ccc(-c2ccccc2)cc1,2,-3,36*,-1,30
CCOC(=O)[C@H]1[C@H]2COc3ccc(Br)cc3[C@@H]2N2C(=O)c3ccc(Cl)cc3NC(=O)[C@@]12C,7,-14,-27,-5,-75*
COc1ccc(C(=O)Nc2ccc(SC(F)F)cc2)cc1,46*,-5,-1,-8,12
SMILES,D1 agonist,D1 antagonist,DRD3 agonist,D1 potentiator,DRD3 antagonist
O=C1C(c2ccc(F)cc2)N(CCc2ccccc2)C(=O)CN1C1CCCCCC1 (stereo unspecified),-3,10,10,0,·
CC(=O)Nc1ccc(NC(=O)C(NS(=O)(=O)c2ccc(Br)s2)c2ccccc2)cc1 (stereo unspecified),0,0,1,5,·
COc1cc(C(=O)NNC(=O)C2CSC3(C)CCC(=O)N23)cc(OC)c1OC (stereo unspecified),3,-40*,4,-3,-4
FC(F)(F)c1cc(Sc2ccccc2)nc(-c2ccccn2)n1,2,16,34*,-2,31
O=C(COC(=O)c1ccccc1F)NC1CCCC1,3,-5,3,-9,-4
Cc1ccccc1Nc1n[nH]c(=S)s1,·,·,-4,·,?
CCN(CC)C(=O)c1ccc(Cn2cc([N+](=O)[O-])cn2)o1,7,-37*,-1,-1,1
COc1ccc(C(=O)NNC(=S)NC(=O)/C=C/c2cccs2)cc1,3,-35*,-8,5,-22
